Hit rate of the full screen: of about 350,000 compounds, about 31,000 (8.9%) were called active. Inconclusive results (about 15%) are left out. The call rests on the fitted dose curve; in most records, active means well fitted inhibition curve with a large enough effect; inconclusive means small, poorly fitted or top-dose-only effect; inactive means no such curve, though single readings can be large or run the other way. What follows is part of a selection rich in actives, with near analogues and random picks from the rest. Where a call stands in place of a potency, no number is given.
Potency means the concentration at half of the fitted maximal effect.

Sequence of Histone-lysine N-methyltransferase EHMT2 (Homo sapiens) (Q96KQ7 913-1193 limits assumed): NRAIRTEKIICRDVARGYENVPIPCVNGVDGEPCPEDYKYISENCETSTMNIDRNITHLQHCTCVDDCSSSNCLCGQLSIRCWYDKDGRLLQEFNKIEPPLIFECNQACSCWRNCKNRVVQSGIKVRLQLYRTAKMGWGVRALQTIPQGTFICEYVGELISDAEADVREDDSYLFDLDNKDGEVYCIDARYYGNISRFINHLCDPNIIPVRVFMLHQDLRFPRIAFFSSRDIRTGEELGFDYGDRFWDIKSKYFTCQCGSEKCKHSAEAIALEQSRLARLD

This experiment has as its target Histone-lysine N-methyltransferase EHMT2 (Homo sapiens) (UniProt Q96KQ7). Briefly: qHTS Assay for Inhibitors of Histone Lysine Methyltransferase G9a. Further: nearly all actives have a fitted effect of over 75% in size. The conditions noted are these: G9a H3K9 monomethylation, AlphaScreen, 2 h; series mostly up to 59 µM. In short, it runs like this: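 Chemiluminescent proximity detection of H3K9 monomethylation, read after 10 min bead incubation in the dark. Reaction: 20 nM G9a, 500 nM biotin-H3K9 peptide, 20 uM SAM cofactor, 2 h, room temperature, following 15 min enzyme-compound preincubation.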
(Quantitative high-throughput screening tests each substance at several concentrations.)
Consider `O=C1c2oc3ccccc3c(=O)c2C(c2cccc(O)c2)N1c1ccccn1` (configuration not stated), for which the Potency entry is “inactive”.
As for `Cc1ccc(N2CC(NC(=O)Cc3cccs3)CC2=O)cc1` (configuration not stated), the Potency result was “inactive”.
For the compound `N/C(=N\OS(=O)(=O)c1cccc([N+](=O)[O-])c1)c1ccncc1`, the Potency is 10 µM (active).
Same read-out and setting: the same measure for `O=C(CCC(=O)c1ccccc1)NCc1cccc(C(F)(F)F)c1`: “inactive”.
For the compound `COc1cc(/C=C(\C#N)c2nc3ccccc3[nH]2)ccc1O`, the Potency is 39.8 µM (active).
Regarding `O=C(c1c(F)cccc1F)N1CCN(S(=O)(=O)c2ccc3c(c2)OCCO3)CC1`, the activity, negative = inhibition was -0.69% [at 0.501 µM] (inactive).
In the case of `O=C(Cc1ccc(Cl)cc1)NC1CCS(=O)(=O)C1` (configuration not stated), the activity, negative = inhibition is 28.8% [at 102 µM] (inactive).
As for `NC(=O)N1CCc2ccccc21`, the Potency result was “inactive”.
On the same count and under the same terms, the same measure for `CCOC(=O)c1cc2c(n(-c3ccc(C)cc3)c1=O)CCCC2=O`: 17.8 µM (active).
Same read-out and setting: the same measure for `COC(=O)c1ccccc1N=Nc1c(C)[nH][nH]c1=O`: “inactive”; for `CCC(=O)N1CCc2cc(S(=O)(=O)NC(C(=O)NCCc3ccc(C)cc3)C(C)C)ccc21` (configuration not stated): “inactive”; for `CCOc1ccccc1NC(=O)CN1CCCN(Cc2cccc(Cl)c2)S1(=O)=O`: “inactive”.
On the same count and under the same terms, the same measure for `COc1ccc(/C=C2/SC(=O)N(CCCCCC(=O)Nc3ccccc3C(=O)O)C2=S)cc1`: 35.5 µM (active); for `CCCc1nnc(NC(=O)CCC(=O)NC2CC2)s1`: “inactive”.
Consider `COc1ccccc1CNS(=O)(=O)CC12CCC(CC1=O)C2(C)C` (configuration not stated), for which the activity, negative = inhibition is -2.74% [at 102 µM] (inactive).
In the case of `Cc1ccccc1NC(=O)COc1cccc2c1CCNC2=O`, the Potency entry is “inactive”.
The same measure, in the same setting: the same measure for `CC1=C/C(=N\OS(=O)(=O)c2ccccc2)C=CC1=O`: 2.51 µM (active).
For `COc1ccc(-n2nc(C(=O)NCC(=O)N3CCN(c4ccccc4OC)CC3)c3ccccc3c2=O)c(OC)c1`, the Potency result is “inactive”.
As to `CCOc1ccc(N(CC(=O)NCC2CCCO2)S(=O)(=O)c2ccc(C)cc2)cc1` (configuration not stated), the Potency is 50.1 µM (active).
On to `Cc1ccc(S(=O)(=O)N2CCC(N3CCCCCC3)CC2)cc1`, for which the Potency is 10 µM (active).
For `O=C(c1ccc(C(F)(F)F)cc1)C1CCCN(C(=O)c2csnn2)C1` (configuration not stated), the Potency result is “inactive”.
Still for that read-out and setting: the same measure for `Cc1ccccc1NC(=O)Cn1c(=O)n(CCCCC(=O)NCc2ccccc2Cl)c(=O)c2ccccc21`: “inactive”; for `Cc1ccccc1CN1CCC(CNC(=O)c2cc3ccc4cccnc4c3[nH]2)CC1`: “inactive”; for `Nc1nc(SCC(=O)NNc2c(Cl)cc(Cl)cc2Cl)n[nH]1`: 10 µM (active).
Still for that read-out and setting: the same measure for `CCOc1ccc(C(=O)c2cn(Cc3ccccc3OC)c3ccc(F)cc3c2=O)cc1`: “inactive”; for `CCOC(=O)c1ccccc1NC(=O)c1nn(-c2ccc(OC)c(Cl)c2)c(=O)c2c1c1ccccc1n2C`: “inactive”; for `COc1ccc(CCC(=O)NCc2ccc3c(c2)CCN3C(=O)c2ccc(F)cc2)cc1`: “inactive”.
On the same count and under the same terms, the same measure for `COc1cc(OC)cc(C(=O)Nc2nnc(SCC(=O)NCC3CCCO3)s2)c1` (configuration not stated): “inactive”; for `CCN(CC)c1ccc(NC(=O)Cn2nc3c(cc2=O)CCCC3)c(C)c1`: 11.2 µM (active); for `CCn1c(=O)c2cc(C(=O)NCCc3ccc(Cl)cc3)sc2c2ccccc21`: “inactive”.
Regarding `CCC(=O)N1N=C(c2ccc(OC)cc2)CC1c1cn(-c2ccccc2)nc1-c1cccs1` (configuration not stated), the Potency result was “inactive”.
Consider `COc1ccccc1/C=C/C(=O)NC(=S)N1CCOCC1`, for which the Potency entry is “inactive”.
On the same count and under the same terms, the same measure for `O=C(Nc1cn(-c2ccccc2)nc1-c1ccccc1)c1ccccc1`: “inactive”; for `O=C(CSc1nc(-c2ccco2)cc(C(F)(F)F)n1)N1CCc2ccccc2C1`: 12.6 µM (active); for `CCCNC(=S)N1CCC(NC(=O)c2ccc(OC)cc2)CC1`: “inactive”.
Consider `CC(C)n1c(SCC(=O)Nc2ccccc2N2CCCCC2)nc2c1c(=O)n(C)c(=O)n2C`, for which the Potency entry was “inactive”.
On to `Cn1c(SCC(=O)N2CCCc3ccccc32)nc2ccccc2c1=O`, for which the Potency entry is “inactive”.
Still for that read-out and setting: the same measure for `Cc1cccc(NC(=O)c2sc(-c3ccccc3)nc2-c2ccc([N+](=O)[O-])cc2)c1`: “inactive”; for `CCCC(=O)C1CCN(Cc2ccccc2)CC1`: “inactive”.
Take `CCOC(=O)CNC(=O)N1c2ccccc2Sc2ccccc21`: the activity, negative = inhibition is 20.2% [at 102 µM] (inactive).
In the case of `O=S1(=O)CCN(Cc2ccccc2Cl)CC1`, the Potency result was “inactive”.
With `COc1ccc(CCNC(=O)c2ccc(CSCc3ccc(C)cc3)o2)cc1OC`, the Potency entry was “inactive”.
The same measure, in the same setting: the same measure for `COc1cc(-c2nnn(CC(=O)NCc3ccccc3)n2)cc(OC)c1OC`: “inactive”; for `CN1/C(=c2/s/c(=C3/C(=O)N(c4ccccc4)NC3=Nc3ccccc3)n(C)c2=O)C(C)(C)c2ccccc21`: 10 µM (active).
For `COc1cccc(NC(=O)COc2cc(C)cc3oc(=O)cc(C)c23)c1`, the Potency result was “inactive”.
On the same count and under the same terms, the same measure for `O=C(CSc1nc(=O)n2ccccc2n1)Nc1ccc2c(c1)OCCO2`: “inactive”; for `O=C(Nc1ccccc1)N1CCN(C(=O)Nc2ccccc2)CC1`: “inactive”.
Take `CCOc1ccc(NC(=O)CSc2nncn2C)cc1`: the Potency entry was “inactive”.
As to `Cc1cc(NC(=O)CN2CCC(O)(c3cccc(F)c3)CC2)no1`, the Potency was 8.91 µM (active).
The same measure, in the same setting: the same measure for `CC(C)N1C(=O)C2C(C(=O)NC3CCCCC3)C3C=CC2(O3)C1C(=O)NC1CCCC1` (configuration not stated): “inactive”.
Still for that read-out and setting: the same measure for `CCOC(=O)c1ccc(NC(=O)CC2C(=O)N(c3cccc(OC)c3)C(=O)N2C2CCCCC2)cc1` (configuration not stated): “inactive”; for `O=C(N/N=C\c1ccc(Br)cc1)c1ccc(Cn2cccn2)o1`: “inactive”.
In the case of `CC(=O)N1CCN(CC(c2ccccc2)c2ccccc2)CC1`, the Potency result is “inactive”.
For the compound `CCc1ccc(CNCc2c(C(=O)O)n(Cc3ccc(F)cc3Cl)c3cc(OC)ccc23)cc1`, the Potency entry is “inactive”.
As for `Cc1cc(C)c(S(=O)(=O)n2cc(C(C)C(N)C(=O)O)c3ccccc32)c(C)c1` (configuration not stated), the activity, negative = inhibition is 11.6% [at 12.7 µM] (inactive).
Still for that read-out and setting: the same measure for `CCN1C(=O)[C@H]2[C@@H](c3ccc(-c4ccc(F)cc4)cc3)N[C@@](Cc3ccccc3)(C(=O)OC)[C@H]2C1=O`: 15.2% [at 2.33 µM] (inactive).
As to `Cc1nn(CC(=O)NCCc2ccccc2)c(=O)c2c1sc1ccccc12`, the Potency entry is “inactive”.
Still for that read-out and setting: the same measure for `CCC1(c2ccccc2)NC(=O)N(CC(=O)c2ccc3c(c2)OCO3)C1=O` (configuration not stated): “inactive”; for `Oc1ccc(/C=N/N(Cc2ccccc2)c2ccccc2)cc1`: 39.8 µM (active).
`COc1ccc(C/C(C)=N/NC(=O)c2ccncc2)cc1`: the activity, negative = inhibition is 16.5% [at 102 µM] (inactive).
Consider `CCCC1CCC(=NNC(=S)NCCc2ccccc2)CC1` (configuration not stated), for which the Potency is 14.1 µM (active).
`Cc1c(Cl)cccc1NC(=O)Cn1cc(C(=O)c2cccs2)c2ccccc21`: the Potency result is “inactive”.

For the origin of these results see PubChem BioAssay AID504332 (National Center for Advancing Translational Sciences (NCATS), 2011).
